{"source": "PubChem BioAssay", "key": {"[1]": {"assay": "compounds altering circadian rhythm period length – cell-based, LOPAC library, luminescence reporter (AID 2774);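 also: values are relative to mean of DMSO wells on each plate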", "settings": "circadian reporter cells, at 7 µM, actives lie on both sides"}, "[2]": {"assay": "chitosan synthesis blockers in C. neoformans – flow cytometry, Cibacron Brilliant Red staining (AID 1347148);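 also: compound exposure lasted three days at 37 degrees C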", "settings": "Cryptococcus neoformans chitosan, stronger effect = lower value; at 10 µM unless noted"}, "[3]": {"assay": "MELAS cybrid and Rieske KO viability enhancers – cell-based, MELAS cybrids, Rieske KO mouse fibroblasts, CellTiter-Glo, primary screen (AID 1508586;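 active = mean z-score across replicates of 1.96 or higher in either the MELAS or the Rieske mutant cell line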;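 also: z relative to plate mean and SD of compound and empty wells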)", "settings": "low glucose"}, "[4]": {"molecular_target": "NAD(+) hydrolase SARM1 (Homo sapiens) (UniProt Q6SZW1)", "sequence (Q6SZW1 whole entry, looked up)": "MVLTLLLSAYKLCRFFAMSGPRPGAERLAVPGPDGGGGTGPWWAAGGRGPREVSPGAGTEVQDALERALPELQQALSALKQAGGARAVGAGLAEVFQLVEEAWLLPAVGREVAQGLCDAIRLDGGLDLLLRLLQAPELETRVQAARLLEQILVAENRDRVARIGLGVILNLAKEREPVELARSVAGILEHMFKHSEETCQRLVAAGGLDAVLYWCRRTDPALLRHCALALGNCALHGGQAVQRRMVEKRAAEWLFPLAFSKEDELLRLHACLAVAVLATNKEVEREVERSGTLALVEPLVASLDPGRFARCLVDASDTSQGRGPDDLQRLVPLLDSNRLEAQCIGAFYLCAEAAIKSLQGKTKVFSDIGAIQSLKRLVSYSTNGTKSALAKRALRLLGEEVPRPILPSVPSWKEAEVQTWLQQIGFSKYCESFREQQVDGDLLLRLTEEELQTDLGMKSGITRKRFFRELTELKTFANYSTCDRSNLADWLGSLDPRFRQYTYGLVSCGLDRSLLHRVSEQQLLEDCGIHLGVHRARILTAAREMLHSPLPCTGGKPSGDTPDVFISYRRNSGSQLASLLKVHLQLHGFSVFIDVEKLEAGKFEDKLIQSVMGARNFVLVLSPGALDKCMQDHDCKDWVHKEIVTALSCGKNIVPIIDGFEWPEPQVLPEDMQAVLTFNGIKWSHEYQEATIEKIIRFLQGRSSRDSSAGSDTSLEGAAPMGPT", "assay": "blocking NAD cleavage by SARM1 SAM-TIR – cell lysate, NAD-Glo luminescence (AID 1508614;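 active = compound whose remaining NAD level is above about 45 nM, limit read from the data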)", "settings": "SAM-TIR HEK293T lysate NADase, at 1 µM, stronger effect = higher value"}, "[5]": {"molecular_target": "Mitogen-activated protein kinase 7 (Homo sapiens) (UniProt Q13164)", "sequence (Q13164 whole entry, looked up, the tested form may be a part)": "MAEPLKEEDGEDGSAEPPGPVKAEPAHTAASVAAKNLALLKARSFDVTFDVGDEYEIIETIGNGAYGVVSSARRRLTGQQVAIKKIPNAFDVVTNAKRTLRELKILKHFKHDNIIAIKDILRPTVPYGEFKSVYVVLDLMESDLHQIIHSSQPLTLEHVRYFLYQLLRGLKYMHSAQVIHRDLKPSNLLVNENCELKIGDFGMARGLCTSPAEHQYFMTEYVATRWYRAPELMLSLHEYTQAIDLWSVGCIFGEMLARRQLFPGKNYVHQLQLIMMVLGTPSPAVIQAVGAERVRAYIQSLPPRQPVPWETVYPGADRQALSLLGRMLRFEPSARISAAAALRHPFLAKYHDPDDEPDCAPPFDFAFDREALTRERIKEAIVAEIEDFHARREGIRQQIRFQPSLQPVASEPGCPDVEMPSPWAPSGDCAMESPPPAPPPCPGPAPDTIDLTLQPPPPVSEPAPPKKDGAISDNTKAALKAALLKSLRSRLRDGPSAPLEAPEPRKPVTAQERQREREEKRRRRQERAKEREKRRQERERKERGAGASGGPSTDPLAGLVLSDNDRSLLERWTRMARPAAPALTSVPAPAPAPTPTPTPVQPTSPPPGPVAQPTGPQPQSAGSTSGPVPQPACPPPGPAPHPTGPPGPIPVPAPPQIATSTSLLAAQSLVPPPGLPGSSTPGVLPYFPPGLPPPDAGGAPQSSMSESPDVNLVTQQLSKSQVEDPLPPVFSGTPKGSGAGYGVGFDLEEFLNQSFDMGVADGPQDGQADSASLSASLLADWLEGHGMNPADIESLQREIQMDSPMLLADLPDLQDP", "assay": "Gal4-ERK5 driven luciferase induction – cell-based, HTS, primary screen (AID 1508626;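 active = luciferase signal above three times the same-plate solvent-only control wells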;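 also: luciferase driven by Gal4-ERK5 fusion binding five Gal4 sites before minimal TATA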)", "settings": "HeLa Gal4-ERK5 transactivation, 18 h, at 5 µM, stronger effect = higher value"}, "[6]": {"assay": "blockers of cellular phospholipid synthesis – cell-based, LOPAC library, screen 4, primary screen (AID 1347384)", "settings": "animal cells, phospholipid biosynthesis inhibition screen; at 10 µM"}, "[7]": {"assay": "P. berghei load reduction in hepatocytes – cell-based, HepG2, luciferase luminescence, HepG2 viability, primary screen (AID 624349; in the data active = parasite load remaining mostly below about 12%, no sharp cut-off; inactive = mostly above about 10%;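 also: 100% = mean of DMSO negative control wells on the same plate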)", "settings": "P. berghei liver stage in HepG2, luciferase luminescence, concentration not given here; parasite load remaining: stronger effect = lower value; viability: measured here: HepG2 viability without parasites"}, "[8]": {"molecular_target": "ATP-dependent translocase ABCB1 (Homo sapiens) (UniProt P08183)", "sequence (P08183 whole entry, looked up)": "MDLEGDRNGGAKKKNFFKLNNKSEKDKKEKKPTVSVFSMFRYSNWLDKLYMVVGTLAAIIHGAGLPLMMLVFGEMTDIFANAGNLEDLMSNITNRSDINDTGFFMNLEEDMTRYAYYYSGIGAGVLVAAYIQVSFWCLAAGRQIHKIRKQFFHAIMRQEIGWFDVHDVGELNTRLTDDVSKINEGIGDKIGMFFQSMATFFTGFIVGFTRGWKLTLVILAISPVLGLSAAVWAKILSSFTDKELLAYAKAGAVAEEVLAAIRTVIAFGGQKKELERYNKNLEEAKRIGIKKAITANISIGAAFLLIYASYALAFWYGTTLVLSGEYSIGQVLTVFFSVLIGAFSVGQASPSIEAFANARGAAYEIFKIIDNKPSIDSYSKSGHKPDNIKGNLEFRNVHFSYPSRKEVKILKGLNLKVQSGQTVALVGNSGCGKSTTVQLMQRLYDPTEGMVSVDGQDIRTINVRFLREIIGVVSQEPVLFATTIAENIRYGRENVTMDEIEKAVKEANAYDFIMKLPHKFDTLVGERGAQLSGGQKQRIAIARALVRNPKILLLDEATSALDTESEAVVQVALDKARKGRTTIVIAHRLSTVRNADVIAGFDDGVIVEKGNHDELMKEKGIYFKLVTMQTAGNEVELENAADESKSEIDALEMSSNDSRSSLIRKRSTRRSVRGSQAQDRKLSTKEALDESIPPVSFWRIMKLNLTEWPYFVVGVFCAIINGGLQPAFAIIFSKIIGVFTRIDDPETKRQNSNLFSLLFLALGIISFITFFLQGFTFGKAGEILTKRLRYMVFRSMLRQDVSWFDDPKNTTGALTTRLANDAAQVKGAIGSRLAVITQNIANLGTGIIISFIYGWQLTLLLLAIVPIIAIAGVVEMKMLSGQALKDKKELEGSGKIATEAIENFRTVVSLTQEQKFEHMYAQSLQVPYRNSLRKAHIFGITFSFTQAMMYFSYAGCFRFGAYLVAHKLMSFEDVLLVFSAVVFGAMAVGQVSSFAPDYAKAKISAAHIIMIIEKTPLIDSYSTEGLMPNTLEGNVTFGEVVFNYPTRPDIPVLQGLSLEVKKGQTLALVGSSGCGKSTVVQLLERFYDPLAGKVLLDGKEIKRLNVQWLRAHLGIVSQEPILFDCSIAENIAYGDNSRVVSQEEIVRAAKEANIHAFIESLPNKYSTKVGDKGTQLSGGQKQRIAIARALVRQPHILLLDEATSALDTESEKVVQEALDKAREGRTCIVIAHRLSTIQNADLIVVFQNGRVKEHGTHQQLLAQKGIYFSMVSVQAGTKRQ", "assay": "P-glycoprotein substrate transport blockade – cell-based (AID 377; in the data active = fluorescence slope change above about 50%)", "settings": "MDR1-expressing cells, fluorescent substrate accumulation slope; stronger effect = higher value; concentration not given here"}, "[9]": {"assay": "blockers of polyQ-driven CASP3 activation – cell-based (AID 1583)", "settings": "polyglutamine-induced caspase-3 activation, cell assay; stronger effect = higher value;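 tested at 10 µM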"}, "[10]": {"assay": "yeast 75Q aggregation reduction – 75Q-TubU reporter (AID 1593)", "settings": "Yeast 75Q polyglutamine aggregation reporter"}, "[11]": {"assay": "restoration of touch response, mutant HTT neurons – whole organism, C. elegans mechanosensory neurons, N-terminal huntingtin (AID 1599)", "settings": "C. elegans polyQ-huntingtin mechanosensory neurons, stronger effect = higher value"}, "[12]": {"assay": "blockers of cytochrome c efflux from mitochondria – biochemical, purified mitochondria (AID 1603);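 also: mouse liver mitochondria challenged with calcium chloride; signal normalized to the plate average as 100%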", "settings": "stronger effect = lower value"}, "[13]": {"assay": "polyglutamine aggregate formation blockers (AID 1604)", "settings": "polyglutamine-induced protein aggregation inhibition assay; stronger effect = higher value; tested at 2.5 µM"}, "[14]": {"assay": "glutamate transport activators, MN-1 cells, MN-1 cell line (AID 1612);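 also: tested at 1 µM final; 0% = mean of DMSO vehicle wells on each plate; positive means more glutamate uptake than control and negative means less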", "settings": "MN-1 motor neuron cells, stronger effect = higher value"}, "[15]": {"assay": "GFP-Q80 aggregate reduction, neuronal-like cells, cell-based, NGF-treated PC12, GFPQ80 (AID 1614);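 also: lower means fewer inclusions and 0 means no inclusions at all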", "settings": "PC12 NGF-treated GFP-polyQ80 inclusion reduction"}, "[16]": {"assay": "75Q-TubH aggregate inhibition, S. cerevisiae, yeast (AID 1616)", "settings": "S. cerevisiae 75Q-TubH polyglutamine aggregation suppression; stronger effect = higher value"}, "[17]": {"settings": "MELAS cybrid survival, CellTiter-Glo 48 h, stronger effect = higher value"}, "[18]": {"settings": "Rieske KO mouse fibroblast survival, CellTiter-Glo 72 h"}}, "note": "Records with an inconclusive call do not appear. For part of these data: Entries with a potency or affinity are not part of this list. Calls of active or inactive are those of the source. Unless noted, no rule for the calls is given here.", "data": [{"smiles": "C#CCN(C)[C@@H](C)Cc1ccccc1", "values": [{"measurement": "period change", "setting": "[1]", "value": "0.185 h (inactive)"}, {"measurement": "fold fluorescence", "setting": "[2]", "value": "5.04 [at 267 µM] (inactive)"}]}, {"smiles": "C=CC[C@]1(O)CC[C@H]2[C@@H]3CCC4=CC(=O)CCC4=C3C=C[C@@]21C", "values": [{"measurement": "z-score", "setting": "[3]; [17]", "value": "0.712 (inactive)"}, {"measurement": "z-score", "setting": "[3]; [18]", "value": 0.629}, {"measurement": "remaining NAD", "setting": "[4]", "value": "10 nM (inactive)"}, {"measurement": "luciferase signal", "setting": "[5]", "value": "60 AU (inactive)"}]}, {"smiles": "CC(=O)O[C@H]1C[C@H](O[C@H]2[C@@H](O)C[C@H](O[C@H]3[C@@H](O)C[C@H](O[C@H]4CC[C@@]5(C)[C@H](CC[C@@H]6[C@@H]5C[C@@H](O)[C@]5(C)[C@@H](C7=CC(=O)OC7)CC[C@]65O)C4)O[C@@H]3C)O[C@@H]2C)O[C@H](C)[C@H]1O[C@@H]1O[C@H](CO)[C@@H](O)[C@H](O)[C@H]1O", "values": [{"measurement": "z-score", "setting": "[3]; [17]", "value": "2.15 (active)"}, {"measurement": "z-score", "setting": "[3]; [18]", "value": 0.322}, {"measurement": "remaining NAD", "setting": "[4]", "value": "10 nM (inactive)"}, {"measurement": "luciferase signal", "setting": "[5]", "value": "44 AU (inactive)"}]}, {"smiles": "CCCC[C@H](C)[C@H](OC(=O)C[C@H](CC(=O)O)C(=O)O)[C@@H](C[C@H](C)C[C@@H](O)CCCC[C@H](O)C[C@@H](O)[C@@H](C)N)OC(=O)C[C@@H](CC(=O)O)C(=O)O", "values": [{"measurement": "fold fluorescence", "setting": "[2]", "value": "2.99 [at 69.3 µM] (inactive)"}]}, {"smiles": "OC[C@@H]1O[C@H](n2cnc3cc(Cl)c(Cl)cc32)C(O)[C@@H]1O", "note": "(stereo partly drawn)", "values": [{"measurement": "fold fluorescence", "setting": "[2]", "value": "3.08 [at 156.7 µM] (inactive)"}]}, {"smiles": "CCCCCCCCCCCCCC(=O)O[C@H]1[C@H](C)[C@]2(O)[C@H](C=C(CO)C[C@@]3(O)C(=O)C(C)=C[C@H]23)[C@H]2C(C)(C)[C@@]12OC(C)=O", "values": [{"measurement": "fold fluorescence", "setting": "[2]", "value": "4.29 [at 81.1 µM] (inactive)"}]}, {"smiles": "[Cl][Pt].[NH2-].[NH2-].c1ccncc1", "values": [{"measurement": "outcome", "setting": "[6]", "value": "inactive"}]}, {"smiles": "COC(=O)[C@]1(O)C[C@@H]2O[C@@]1(C)n1c3ccccc3c3c4c(c5c6ccccc6n2c5c31)C(=O)NC4", "values": [{"measurement": "parasite load remaining", "setting": "[7]", "value": "43.2% (inactive)"}, {"measurement": "viability", "setting": "[7]", "value": 53.6, "unit": "%"}, {"measurement": "fold fluorescence", "setting": "[2]", "value": "6.41 [at 10.7 µM] (inactive)"}]}, {"smiles": "CC(C)[C@@]1(O)[C@H](OC(=O)c2ccc[nH]2)[C@]2(O)[C@]3(C)C[C@@]4(O)O[C@]5([C@@H](O)[C@H](C)CC[C@@]35O)[C@]2(O)[C@@]41C", "values": [{"measurement": "fold fluorescence", "setting": "[2]", "value": "3.48 [at 101.3 µM] (inactive)"}]}, {"smiles": "Cc1c(C(=O)c2cccc3ccccc23)c2cccc3c2n1[C@@H](CN1CCOCC1)CO3", "values": [{"measurement": "fold fluorescence", "setting": "[2]", "value": "4.51 (inactive)"}]}, {"smiles": "CCN(CC)C(C)C(=O)c1ccccc1", "note": "(stereo not drawn)", "values": [{"measurement": "z-score", "setting": "[3]; [17]", "value": "0.648 (inactive)"}, {"measurement": "z-score", "setting": "[3]; [18]", "value": -0.333}]}, {"smiles": "CC1(C)[C@@H](O)C[C@H]2[C@](C)(O)[C@@H]3CCC4[C@@H](O)[C@@]3(C[C@@H](O)[C@@]21O)C[C@@]4(C)O", "values": [{"measurement": "fold fluorescence", "setting": "[2]", "value": "2.34 [at 135 µM] (active)"}]}, {"smiles": "CC1=C2C[C@@H]3[C@H](CC=C4C[C@H](O)CC[C@]43C)[C@H]2CC[C@@]12O[C@H]1C[C@@H](C)CN[C@@H]1[C@@H]2C", "values": [{"measurement": "fold fluorescence", "setting": "[2]", "value": "14.9 [at 121.5 µM] (inactive)"}]}, {"smiles": "O[C@@H]1[C@@H](O)[C@H](O)CN2CC[C@@H](O)[C@@H]12", "values": [{"measurement": "fold fluorescence", "setting": "[2]", "value": "5.17 [at 264.3 µM] (inactive)"}]}, {"smiles": "CC(N)C(O)c1ccccc1", "note": "(stereo not drawn)", "values": [{"measurement": "fluorescence slope change", "setting": "[8]", "value": "4.9% (inactive)"}, {"measurement": "inhibition", "setting": "[9]", "value": -49.8, "unit": "%"}, {"measurement": "score", "setting": "[10]", "value": 1.3}, {"measurement": "rescue above control", "setting": "[11]", "value": -2.3}, {"measurement": "cytochrome c release ratio", "setting": "[12]", "value": 0.86}, {"measurement": "inhibition of aggregation", "setting": "[13]", "value": 86.1, "unit": "%"}, {"measurement": "glutamate uptake change", "setting": "[14]", "value": 4.9, "unit": "%"}, {"measurement": "inclusion score", "setting": "[15]", "value": 2}, {"measurement": "aggregation suppression score", "setting": "[16]", "value": 1.78}]}]}
